Measured values taken from PubChem BioAssay.
The source made the active and inactive calls.

Assays:
Albumin (Bos taurus) = Albumin (Bos taurus) (UniProt P02769); experiment: compounds binding labelled BSA control protein – biochemical, small-molecule microarray, Alexa647 label, 635/667 nm fluorescence, artefact control for SMM control protein annotation, profiling panel (AID 1118); settings: BSA-A647 binding, fluorescence 635 nm, higher = more signal;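 further: score merges 667 nm emission intensity and signal-to-noise per printed compound spot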
[1] = probe aXIP binding to arrayed compounds – biochemical, NeuroSMM set, 635/667 nm fluorescence, primary screen (AID 1119); settings: small-molecule microarray, higher = more signal, called active from +8 up or from −8 down;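 further: probe is the protein aXip251-270 applied at 1 µg/mL to compound-printed slides; binding of probe to printed compounds measured as 667 nm fluorescence plus signal to noise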
[2] = probe aNOTCH3 binding on compound microarray – biochemical, small-molecule microarray, 635/667 nm fluorescence, primary screen (AID 1120); settings: higher = more signal;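 further: probe is a biotin-tagged antibody raised against NOTCH3 rather than NOTCH3 protein; score merges spot fluorescence near 667 nm with spot signal to noise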
[3] = probe aNOTCH2 binding on compound microarray – biochemical, small-molecule microarray, 635/667 nm fluorescence, primary screen (AID 1121); settings: higher = more signal;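 further: score merges feature fluorescence read at 667 nm with its signal to noise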
[4] = molecular target: Carbonic anhydrase 2 (Homo sapiens) (UniProt P00918); experiment: compounds binding carbonic anhydrase 2 – biochemical, small-molecule microarray, Alexa647-labelled CAII, profiling panel (AID 1122); settings: CAII-A647 binding fluorescence, higher = more signal
[5] = COS7 lysate on small-molecule microarray, probe aHis, 635 nm (AID 1123); settings: COS7 cell lysate, fluorescence, higher = more signal;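 further: z-score combines 667nm fluorescence intensity with signal-to-noise per printed compound spot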
[6] = probe aLAP1 signal on lysate-treated microarray – cell lysate, small-molecule microarray, COS7 lysate, primary screen (AID 1124); settings: probe aLAP1, fluorescence, higher = more signal;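 further: lysate comes from COS7 cells expressing LAP1 and is applied at 0.3 µg/mL; score merges spot fluorescence near 667 nm with signal-to-noise over triplicate slides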
Sam68 (KHDRBS1) = experiment: compounds binding KHDRBS1 protein – biochemical, small-molecule microarray, 635 nm fluorescence, primary screen (AID 1125); settings: higher = more signal;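 further: score merges 667 nm channel intensity with signal to noise over triplicate slides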
[7] = tested on: Chordin-like protein 2 (CHRDL2); experiment: compounds binding chordin-like 2 – biochemical, small-molecule microarray, 635 nm fluorescence, primary screen (AID 1126); settings: fluorescence 635 nm, higher = more signal;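 further: printed compound slides probed with Chrdl2 protein at 4 µg/mL for 1 h at 4 C; score merges 667 nm emission intensity with signal to noise over three replicate slides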
[8] = molecular target: Concanavalin-A (Canavalia ensiformis) (UniProt P02866); experiment: compounds binding concanavalin A lectin – biochemical, small-molecule microarray, Alexa647 label, 635 nm, artefact control for SMM control protein annotation, primary screen (AID 1127); settings: ConA-A647 binding fluorescence, higher = more signal;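 further: z combines 667 nm emission intensity with signal-to-noise across three replicate slides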
[9] = compounds binding Alexa647 anti-His antibody – biochemical, small-molecule microarray, 635 nm fluorescence, artefact control for SMM control protein annotation, primary screen (AID 1128); settings: higher = more signal;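 further: score merges feature fluorescence with signal-to-noise for each printed compound spot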
[10] = tested on: Human papillomavirus type 1a E7 protein (residues 1-88); experiment: HPV1a E7 small-molecule binders, primary screen, biochemical, small-molecule microarray, residues 1-88, 635 nm (AID 1129); settings: small-molecule microarray binding, fluorescence 635 nm; higher = more signal
[11] = molecular target: Focal adhesion kinase 1 (Homo sapiens) (UniProt Q05397); experiment: PTK2 protein binding on printed compound slides – biochemical, small-molecule microarray, 635/667 nm fluorescence, BSA, DTT, primary screen (AID 1130); settings: 635 nm fluorescence, higher = more signal;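 further: composite of spot emission at 667 nm and signal to noise over triplicate slides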
[12] = tested on: Fibrinogen (Alexa647-labelled); experiment: Alexa647-fibrinogen binding to printed small molecules – biochemical, small-molecule microarray, 635/667 nm fluorescence, artefact control for SMM control-protein annotation, profiling panel (AID 1131); settings: fibrinogen-A647 binding fluorescence, higher = more signal;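 further: z-score merges 667 nm fluorescence with per-spot signal-to-noise over triplicate slides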
[13] = molecular target: Follistatin (Homo sapiens) (UniProt P19883); experiment: FST protein binding to printed compounds – biochemical, small-molecule microarray, 635/667 nm fluorescence, primary screen (AID 1132); settings: 635 nm fluorescence, higher = more signal
[14] = molecular target: Fibroblast growth factor 2 (Homo sapiens) (UniProt P09038); experiment: basic fibroblast growth factor binding to printed compounds – biochemical, small-molecule microarray, 635/667 nm fluorescence, primary screen (AID 1133); settings: FGF2, fluorescence 635/667, higher = more signal
[15] = JC-1 mitochondrial potential readout, lung cancer cells – cell-based, A549, JC-1 fluorescence, basal, 24 h, 100 nL, profiling panel (AID 1138); settings: higher = more signal;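 further: A549 lung adenocarcinoma cells under basal conditions with no added stimulus; test concentration not given here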
Lefty1 = Lefty1 protein binding to printed compounds – biochemical, small-molecule microarray, 635/667 nm fluorescence, primary screen (AID 1139); settings: fluorescence 635/667, higher = more signal
[16] = tested on: wheat germ agglutinin (Triticum aestivum), Alexa647-labelled; experiment: Alexa647-WGA lectin binding to printed small molecules – biochemical, small-molecule microarray, 635/667 nm fluorescence, artefact control for SMM control-protein annotation, profiling panel (AID 1140); settings: WGA-A647 binding, 635 nm fluorescence, higher = more signal;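 further: score merges 667 nm feature emission with signal to noise over triplicate slides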
[17] = molecular target: Luciferin 4-monooxygenase (Photinus pyralis) (UniProt P08659); experiment: inhibition of purified Photinus pyralis luciferase – biochemical, luminescence, purified enzyme, 2006 set, primary screen (AID 1141); settings: purified firefly luciferase, SteadyGlo luminescence, 30 min; higher = more signal, called active from +8 up or from −8 down;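 further: cell-free assay with purified firefly luciferase at 100 ng per well in PBS; test concentration not given here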
Luciferin 4-monooxygenase (Photinus pyralis), sequence (P08659 whole entry, looked up): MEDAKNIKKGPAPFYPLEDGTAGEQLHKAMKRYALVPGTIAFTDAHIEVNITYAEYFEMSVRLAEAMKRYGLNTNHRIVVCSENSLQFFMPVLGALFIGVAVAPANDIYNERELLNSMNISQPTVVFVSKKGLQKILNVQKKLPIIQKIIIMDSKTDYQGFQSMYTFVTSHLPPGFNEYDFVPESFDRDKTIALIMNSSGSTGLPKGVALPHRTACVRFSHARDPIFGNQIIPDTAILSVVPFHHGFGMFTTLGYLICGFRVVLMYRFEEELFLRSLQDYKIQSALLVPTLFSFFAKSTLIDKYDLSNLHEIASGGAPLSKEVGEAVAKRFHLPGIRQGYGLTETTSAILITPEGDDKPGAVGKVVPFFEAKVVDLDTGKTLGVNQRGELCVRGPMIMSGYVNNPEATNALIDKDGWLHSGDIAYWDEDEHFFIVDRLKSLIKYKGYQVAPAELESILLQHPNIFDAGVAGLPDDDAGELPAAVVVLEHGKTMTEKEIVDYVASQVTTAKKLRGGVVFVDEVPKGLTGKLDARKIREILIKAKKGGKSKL

Concanavalin-A (Canavalia ensiformis), sequence (P02866 whole entry, looked up): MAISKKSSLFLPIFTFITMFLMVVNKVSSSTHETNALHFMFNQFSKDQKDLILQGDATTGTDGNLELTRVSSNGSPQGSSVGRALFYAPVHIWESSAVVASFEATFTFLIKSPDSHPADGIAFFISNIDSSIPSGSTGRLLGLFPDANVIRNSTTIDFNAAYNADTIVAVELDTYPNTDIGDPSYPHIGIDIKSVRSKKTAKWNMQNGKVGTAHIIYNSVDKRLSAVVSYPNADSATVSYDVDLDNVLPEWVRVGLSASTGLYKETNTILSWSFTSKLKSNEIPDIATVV
Focal adhesion kinase 1 (Homo sapiens), sequence (Q05397 whole entry, looked up): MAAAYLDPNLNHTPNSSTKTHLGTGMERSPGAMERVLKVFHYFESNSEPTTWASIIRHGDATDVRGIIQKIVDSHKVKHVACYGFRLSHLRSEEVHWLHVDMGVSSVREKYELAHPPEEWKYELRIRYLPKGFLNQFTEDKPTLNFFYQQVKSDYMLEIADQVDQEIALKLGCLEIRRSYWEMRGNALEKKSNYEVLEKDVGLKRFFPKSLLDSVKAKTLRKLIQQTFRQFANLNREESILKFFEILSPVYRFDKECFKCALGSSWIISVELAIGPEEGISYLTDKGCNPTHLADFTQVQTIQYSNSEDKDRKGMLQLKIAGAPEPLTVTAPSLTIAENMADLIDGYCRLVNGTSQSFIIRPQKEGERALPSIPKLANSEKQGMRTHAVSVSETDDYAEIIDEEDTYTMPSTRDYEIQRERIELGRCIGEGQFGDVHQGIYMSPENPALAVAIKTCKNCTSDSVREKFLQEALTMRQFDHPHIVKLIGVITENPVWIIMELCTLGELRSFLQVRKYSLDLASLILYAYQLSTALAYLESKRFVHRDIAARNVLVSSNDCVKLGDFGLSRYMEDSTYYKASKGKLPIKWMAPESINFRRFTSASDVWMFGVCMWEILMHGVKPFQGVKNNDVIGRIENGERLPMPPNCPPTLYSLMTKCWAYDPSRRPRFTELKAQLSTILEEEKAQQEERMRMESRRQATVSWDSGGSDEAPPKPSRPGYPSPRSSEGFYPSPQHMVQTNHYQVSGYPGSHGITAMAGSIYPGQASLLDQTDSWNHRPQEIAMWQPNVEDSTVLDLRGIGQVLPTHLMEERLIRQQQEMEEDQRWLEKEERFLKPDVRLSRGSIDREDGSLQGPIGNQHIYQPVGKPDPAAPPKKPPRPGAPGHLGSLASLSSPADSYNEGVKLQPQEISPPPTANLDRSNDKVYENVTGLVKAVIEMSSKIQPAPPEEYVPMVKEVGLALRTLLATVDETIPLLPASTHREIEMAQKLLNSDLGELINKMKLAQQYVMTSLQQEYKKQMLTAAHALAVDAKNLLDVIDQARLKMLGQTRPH
Follistatin (Homo sapiens), sequence (P19883 whole entry, looked up): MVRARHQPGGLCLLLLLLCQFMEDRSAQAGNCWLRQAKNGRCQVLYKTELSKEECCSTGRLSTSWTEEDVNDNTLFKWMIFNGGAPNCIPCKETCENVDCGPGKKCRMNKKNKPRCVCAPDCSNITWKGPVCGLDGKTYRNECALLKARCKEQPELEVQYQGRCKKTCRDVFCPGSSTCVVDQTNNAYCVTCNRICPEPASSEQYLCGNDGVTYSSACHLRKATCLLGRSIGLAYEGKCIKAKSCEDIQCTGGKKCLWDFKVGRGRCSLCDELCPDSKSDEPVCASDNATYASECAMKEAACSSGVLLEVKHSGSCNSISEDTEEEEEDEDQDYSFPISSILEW
Albumin (Bos taurus), sequence (P02769 whole entry, looked up): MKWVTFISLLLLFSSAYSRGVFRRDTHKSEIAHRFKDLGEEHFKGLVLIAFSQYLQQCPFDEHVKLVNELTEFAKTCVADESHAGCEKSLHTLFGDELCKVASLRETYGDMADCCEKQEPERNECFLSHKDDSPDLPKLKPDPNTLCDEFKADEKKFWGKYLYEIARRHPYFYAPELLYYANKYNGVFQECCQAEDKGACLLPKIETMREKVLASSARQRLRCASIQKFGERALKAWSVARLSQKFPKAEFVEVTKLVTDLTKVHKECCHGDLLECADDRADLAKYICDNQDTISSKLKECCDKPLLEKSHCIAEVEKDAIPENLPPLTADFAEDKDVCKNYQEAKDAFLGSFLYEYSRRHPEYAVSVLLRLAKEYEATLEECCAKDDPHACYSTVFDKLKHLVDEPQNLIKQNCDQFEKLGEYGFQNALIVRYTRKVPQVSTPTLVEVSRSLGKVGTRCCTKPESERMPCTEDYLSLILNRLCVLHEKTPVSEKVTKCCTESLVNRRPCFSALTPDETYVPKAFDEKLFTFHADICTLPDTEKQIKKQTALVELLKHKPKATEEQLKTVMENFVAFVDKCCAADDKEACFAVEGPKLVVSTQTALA
Fibroblast growth factor 2 (Homo sapiens), sequence (P09038 whole entry, looked up): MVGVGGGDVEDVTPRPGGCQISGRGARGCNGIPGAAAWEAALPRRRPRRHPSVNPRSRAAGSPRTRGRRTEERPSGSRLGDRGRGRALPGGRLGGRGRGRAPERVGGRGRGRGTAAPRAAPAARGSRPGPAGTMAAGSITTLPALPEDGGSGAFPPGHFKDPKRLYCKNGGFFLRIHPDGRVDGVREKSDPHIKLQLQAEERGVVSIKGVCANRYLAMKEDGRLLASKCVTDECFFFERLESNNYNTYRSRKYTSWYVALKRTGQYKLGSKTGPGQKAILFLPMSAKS

| SMILES | composite z-score (Albumin (Bos taurus)) | composite Z-score [1] | composite z-score [2] | composite z-score [3] | composite z-score [4] | composite z-score [5] | composite z-score [6] | composite z-score (Sam68 (KHDRBS1)) | composite z-score [7] | composite z-score [8] | composite z-score [9] | composite z-score [10] | composite z-score [11] | composite z-score [12] | composite z-score [13] | composite z-score [14] | z-score [15] | composite z-score (Lefty1) | composite z-score [16] | z-score [17] |
| --- | --- | --- | --- | --- | --- | --- | --- | --- | --- | --- | --- | --- | --- | --- | --- | --- | --- | --- | --- | --- |
| CCCCN1CC=CC23O[C@@H]4C=CCOC(=O)[C@@H]4[C@H]2C(=O)N(CCCCCCO)[C@@H]3C1=O (stereo not given in full) | -0.469 | 0.998 (inactive) | -0.182 | -0.187 | 0.95 | -0.275 | 0.456 | -0.821 | -1.83 | -1.24 | -0.818 | -0.544 | 0.717 | -2.1 | -1.55 | -0.802 | 0.00246 | -1.25 | -1.24 | -0.419 (inactive) |
| COc1ccc([Si](C)(C)[C@@H]2[C@@H](CC(=O)N3Cc4ccccc4C[C@H]3CO)O[C@]3(C(=O)N(Cc4cccc(N5CCC5=O)c4)c4ccccc43)[C@H]2C)cc1 | -0.147 | 0.3 (inactive) | 0.16 | -0.117 | 0.283 | 1.15 | 0.0905 | 1.22 | 0.711 | 0.961 | 0.887 | 1.12 | 0.366 | 0.357 | 1.22 | 1.01 | -0.256 | 1.02 | 0.696 | -0.106 (inactive) |
| COC(=O)[C@]1(CCC(=O)OC(C)(C)C)N=C(c2ccc(OCCCO)cc2)O[C@@H]1c1ccccc1 | 0.0503 | 1.55 (inactive) | 0.0834 | 0.153 | 0.687 | 1.83 | 0.569 | -0.116 | -0.483 | 0.259 | 2.76 | 0.527 | -0.239 | -0.233 | 0.263 | 0.16 | 0.804 | -0.657 | 0.197 | -2.77 (inactive) |
| CCN(CC)c1ccc(N2CC=CC34O[C@@H]5/C=C\CCC(C)OC(=O)C5[C@H]3C(=O)N(CCCCCO)[C@@H]4C2=O)cc1 (stereo not given in full) | -0.295 | -0.4 (inactive) | -0.222 | -0.19 | 0.905 | -1.05 | -0.472 | -2.57 | -1.16 | -2.12 | -0.117 | -0.886 | -0.336 | -0.899 | -0.614 | -0.48 | 0.105 | -0.978 | 0.208 | -0.659 (inactive) |
| C[N+](C)(C)CCCCCCNC(=O)[C@H]1C[C@H]2C(=O)N[C@@H](Cc3ccccc3)C(=O)N2[C@H]1c1cccc(OCCO)c1 | -0.174 | 0.35 (inactive) | -0.1 | -0.107 | 0.638 | 2.1 | 0.319 | 0.699 | 1.01 | 0.996 | 0.357 | 0.69 | 0.118 | 0.22 | 1.16 | 1.83 | -0.585 | 1.4 | -0.046 | 0.0538 (inactive) |
| COC(=O)c1c2oc(c1C(=O)OC)C(=O)N[C@@H](C(C)C)Cn1cc(nn1)C1(CCCCC1)NC(=O)N[C@H](CO)CC2 | -0.0901 | -0.203 (inactive) | -0.122 | -0.0761 | 0.828 | 1.18 | -0.0841 | 0.194 | 0.199 | 0.689 | 0.591 | -0.159 | -0.0947 | 0.209 | 0.515 | 1.58 | 2.2 | 0.102 | 0.0969 | -1.3 (inactive) |
